Test results published in PubChem BioAssay.
The source made the active and inactive calls.

Experiment: osmotic lysis modulators in infected erythrocytes, primary screen, PSAC antagonist project, cell-based, P. falciparum Indochina, OD700, 3 h (AID 1156)
Settings: higher = more signal, called active from +8 up or from −8 down

z-score, inactive:
COCCOC(=O)N1C(=O)[C@@]2(c3cc(C#Cc4ccc(OC)cc4)ccc31)[C@H](C(=O)N1CCCCCCC1)[C@H]1C(=O)O[C@H](c3ccccc3)[C@H](c3ccccc3)N1[C@@H]2c1ccc(O)cc1 -0.318
COc1cc2c(cc1OC)CN(C(=O)[C@H]1[C@@H]3C(=O)O[C@@H](c4ccccc4)[C@@H](c4ccccc4)N3[C@@H](c3ccc(OCCO)cc3)[C@]13C(=O)Nc1ccc(C#CC4(O)CCCCCC4)cc13)CC2 1.08
CCCC[C@@H]1C[C@H]1[C@@H](NC(=O)c1cccnc1)c1ccc(-c2ccccc2)cc1 0.219
CON(C)C(=O)C=C1C[C@@H](c2cccc(Cl)c2)O[C@@H](c2cccc(Cl)c2)O1 -1.24
COCCCNC(=O)[C@]1(CCC(=O)OC(C)(C)C)N=C(c2ccc(OCCCO)cc2)O[C@@H]1c1ccccc1 0.58
C=CCOC(=O)[C@H]1[C@@H]2C(=O)O[C@@H](c3ccccc3)[C@@H](c3ccccc3)N2[C@@H](c2ccc(OCCOC(=O)[C@H]3C[C@H]4C(=O)N[C@@H](Cc5ccccc5)C(=O)N4[C@H]3c3ccc(O)cc3)cc2)[C@]12C(=O)Nc1ccc(I)cc12 0.28
CC(C)(C)N1CC=CC23O[C@@H]4C=CCOC(=O)[C@@H]4[C@H]2C(=O)N(CCCO)[C@@H]3C1=O (stereo partly specified) 0.858
NCCCCCCNC(=O)[C@@H]1C[C@@H]2C(=O)N3CCC[C@H]3C(=O)N2[C@@H]1c1ccc(O)cc1 -0.653
CCCCC(CC)C(O)C1C=CC2C(=O)N(c3ccccc3)C(=O)C2N1Nc1ccc([N+](=O)[O-])cc1 (stereo unspecified) 0.369
C=C(COC)/C(=C/C[C@@H](OC(=O)c1ccncc1)c1ccc(CO)o1)c1cnc2ccccc2c1 1
COCCCNC(=O)[C@@H]1c2ccccc2C(=O)N(Cc2ccccc2C(F)(F)F)[C@H]1c1ccc(CO)cc1 0.0034
CCCN1C(=O)[C@]2(Cc3ccccc3)N=C(c3ccc(OCCCO)cc3)O[C@@H]2c2ccccc21 1.25
CO[C@H]1O[C@H](CO)[C@@H](OC(=O)Nc2ccccc2-c2ccccc2)[C@H](OC(=O)Nc2ccc3c(c2)OCO3)[C@@H]1OC(=O)Nc1ccc2c(c1)OCO2 1.22
COCCOC(=O)N1C(=O)[C@@]2(c3cc(C#CC4(O)CCCCCC4)ccc31)[C@H](C(N)=O)[C@H]1C(=O)O[C@H](c3ccccc3)[C@H](c3ccccc3)N1[C@@H]2c1ccc(O)cc1 2.21
CC(CO)N1C(=O)[C@@H]2C3C(=O)OCCC/C=C\[C@H]3OC23C=CCN(Cn2nnc4ccccc42)C(=O)[C@@H]13 (stereo partly specified) 2.14
C[C@]1(C(=O)NC2CC2)c2ccccc2C(=O)N(Cc2ccc(OC(F)(F)F)cc2)[C@H]1c1ccc(CO)cc1 4.64
COc1ccc([Si](C)(C)[C@H]2[C@H](CCn3cc([C@H](O)c4ccccc4)nn3)O[C@@]3(C(=O)N(Cc4cccc(N5C(=O)c6cccc7cccc5c67)c4)c4ccccc43)[C@@H]2C)cc1 -0.58
COc1ccc([Si](C)(C)[C@H]2[C@H](CCO)O[C@@]3(C(=O)N(Cc4cccc(N5CCCCC5=O)c4)c4ccccc43)[C@@H]2C)cc1 0.558
O=C1O[C@@H](c2ccccc2)[C@@H](c2ccccc2)N2[C@@H](c3ccc(O)cc3)[C@]3(C(=O)Nc4ccc(C#CCCO)cc43)[C@@H](C(=O)NC[C@H](O)c3ccccc3)[C@H]12 0.283
CC(C)CN1C(=O)[C@@]2(Cc3ccccc31)c1ccccc1C(=O)N(Cc1ccccc1C(F)(F)F)[C@H]2c1ccc(CO)cc1 -0.495
CC(C)C(O)C1C=CC2C(=O)N(C)C(=O)C2N1N(c1ccccc1)c1ccccc1 (stereo unspecified) -0.255
C=CCC(OC(C)=O)[C@@H]1[C@@H](N(Cc2ccc(-c3ccccc3)cc2)C(=O)c2cccc3ccccc23)c2cc(OCCCO)ccc2N1C(=O)Cc1ccc2ccccc2c1 (stereo partly specified) -0.498
Cc1ccc(S[C@]2(C(=O)NC3CC3)CC(=O)N(Cc3ccccc3Cl)[C@@H]2c2ccc(CO)cc2I)cc1 0.796
O=C1NCC(=O)N2[C@@H]1C[C@@H](C(=O)O)[C@H]2c1ccc(O)cc1 -3.02
CC(C)CNC(=O)[C@@]1(c2ccc([N+](=O)[O-])cc2)CC(=O)N(C2CCCCC2)[C@@H]1c1ccc(CO)cc1I 3.67
COc1ccc(NN2C(C(O)c3ccccn3)C=CC3C(=O)N(C4CCCCC4)C(=O)C32)cc1 (stereo unspecified) 0.34
[N-]=[N+]=NCc1ccccc1C[C@@]1(C(N)=O)N=C(c2ccc(OCCCO)cc2)O[C@@H]1c1ccccc1CN=[N+]=[N-] 1.31
CN1C(=O)C2C=CC(C(O)c3c(F)cccc3Cl)N(Nc3ccccc3)C2C1=O (stereo unspecified) -0.108
COC(=O)c1c(CC[C@@H](CO)NC(=O)N[C@H](Cn2cc(-c3ccccc3C)nn2)C(C)C)oc(C(C)=O)c1C(=O)OC 1.56
C=CCOC(=O)[C@@H]1[C@H]2C(=O)O[C@H](c3ccccc3)[C@H](c3ccccc3)N2[C@H](c2ccc(OCCOC(=O)[C@H]3C[C@H]4C(=O)N[C@@H](CCCCN(C)C)C(=O)N4[C@H]3c3cccc(OCCO)c3)cc2)[C@@]12C(=O)Nc1ccc(I)cc12 -1.08
COc1ccc([Si](C)(C)[C@@H]2[C@@H](CCO)O[C@]3(C(=O)N(Cc4cccc(N5C(=O)c6ccccc6Oc6ccccc65)c4)c4ccccc43)[C@H]2C)cc1 0.207
C=CC[C@]1(C(=O)N(C)C)N=C(c2ccc(OCCCO)cc2)O[C@H]1c1ccccc1N=[N+]=[N-] 2.88
COCCOC(=O)N1C(=O)[C@@]2(c3cc(C#CCC(C(=O)OC)C(=O)OC)ccc31)[C@H](c1ccc(OCCO)cc1)N1[C@H](c3ccccc3)[C@H](c3ccccc3)OC(=O)[C@H]1[C@@H]2C(=O)N1CCN(c2ncccn2)CC1 0.14
COCCOC(=O)N1C(=O)[C@@]2(c3cc(C#CC4(O)CCCCCC4)ccc31)[C@H](c1ccccc1OCCO)N1[C@H](c3ccccc3)[C@H](c3ccccc3)OC(=O)[C@H]1[C@@H]2C(N)=O -0.971
C=CCNC(=O)[C@H]1[C@@H]2C(=O)O[C@@H](c3ccccc3)[C@@H](c3ccccc3)N2[C@@H](c2ccccc2OCCO)[C@]12C(=O)N(C(=O)OCCOC)c1ccc(C#CC3=CCCCC3)cc12 -0.032
C=CCN1C(=O)[C@@]2(O[C@@H](CCn3cc([C@H](O)c4ccccc4)nn3)[C@H]([Si](C)(C)c3ccc(OC)cc3)[C@H]2C)c2ccccc21 1.04
